CHT allo act: CHT positive allosteric modulators, primary screen, cell-based, membrane potential dye, choline EC20; CHT-expressing cells; active compounds read high; LV-AA mutant CHT in HEK293 cells; High affinity choline transporter 1 (Homo sapiens), Q9GZV3; 0.49% of 310,000 active; B-score at 10 µM;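 active = initial fluorescence not abnormally high and integrated response B-score, plate-corrected, over 3 SD above library mean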
Target sequence (Q9GZV3 whole entry, looked up): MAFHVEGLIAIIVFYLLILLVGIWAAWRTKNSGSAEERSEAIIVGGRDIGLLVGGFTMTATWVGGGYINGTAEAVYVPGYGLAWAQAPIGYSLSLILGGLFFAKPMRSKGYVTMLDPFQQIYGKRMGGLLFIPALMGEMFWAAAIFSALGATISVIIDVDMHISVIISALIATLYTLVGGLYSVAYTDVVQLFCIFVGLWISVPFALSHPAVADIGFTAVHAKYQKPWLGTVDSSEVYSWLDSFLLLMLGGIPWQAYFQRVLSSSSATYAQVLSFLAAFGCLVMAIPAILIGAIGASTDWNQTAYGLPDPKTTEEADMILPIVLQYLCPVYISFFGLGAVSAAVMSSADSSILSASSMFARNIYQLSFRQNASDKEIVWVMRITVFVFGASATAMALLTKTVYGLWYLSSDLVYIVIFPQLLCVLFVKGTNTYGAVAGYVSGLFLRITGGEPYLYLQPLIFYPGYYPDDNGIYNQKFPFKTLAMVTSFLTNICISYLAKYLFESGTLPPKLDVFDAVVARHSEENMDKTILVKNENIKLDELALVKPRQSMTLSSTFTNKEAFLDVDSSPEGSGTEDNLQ
ANO1 block: TMEM16A chloride channel inhibitors, primary screen, cell-based, HTS. normalized B-score (activity score, 25-100; higher = stronger inhibition) at 10 µM. Anoctamin-1 (Mus musculus), Q8BHY3. 1.2% of 310,000 active. AID 588511, 2011. HEK293 TMEM16A/YFP iodide influx fluorescence, ionomycin;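 active = ratio plate-corrected score three or more library SD toward inhibition, starting fluorescence score within five deviations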;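 also: score derived from kinetic fluorescence span divided by baseline fluorescence per well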
ANO1 activ: TMEM16A chloride channel activators or potentiators, primary screen, cell-based, HTS. HEK293 TMEM16A/YFP-H148Q/I152L, iodide quench fluorescence; active compounds read low. 0.3% of 340,000 active. Anoctamin-1 (Mus musculus), Q8BHY3. B-score at 10 µM;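 active = fluorescence-ratio B-score plate-corrected deviation score at least 3 library SD below zero, with starting fluorescence score within 5 deviations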;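 also: channel opened by trigger with iodide after compound preincubation; score built on the fluorescence ratio of max minus min over baseline; more negative score means more quench and so TMEM16A activation or potentiation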
CHT block: inhibitors of human choline transporter CHT; AID 488975, 2010; B-score at 10 µM; 0.86% of 310,000 active; CHT-expressing cells, membrane potential dye, choline response; active compounds read low; High affinity choline transporter 1 (Homo sapiens), Q9GZV3;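 active = B-score over 3 SD under the library average, and starting fluorescence ratio not unusually high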;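 also: choline stimulus applied at its EC90 after an EC20 pre-addition; B-score computed on integrated fluorescence ratio after choline addition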
CHT act confirm: CHT activators, confirmation, cell-based, membrane potential dye, duplicate. shares compounds with CHT allo act. CHT-expressing cells, membrane potential dye fluorescence (FDSS); % of choline EC20–EC90 response window; HEK293 expressing CHT LV-AA mutant; choline added at its EC20. activation, % at 10 µM. 91% of 2,500 active. AID 504833, 2011;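 active = primary screen active, with duplicate mean activation above negative control mean plus 3 SD, cut at about 11% in these data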
HEK293 MP dye: membrane potential response in parental HEK293 cells, counter-screen for CHT activator project, cell-based, membrane potential dye; 62% of 2,500 active; shares compounds with CHT allo act; membrane potential dye fluorescence (FDSS); measured after EC20 choline addition; ratio readout change at 10 µM, hits read low;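 active = duplicate-averaged ratio beyond 3 SD from buffer wells, up or down, though filed actives are nearly all decreases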
Each line names hits and unclear results; the compound was inactive in the other large screens (follow-up assays come after a bar, where shown); ! = repeats disagree. In the library only some 2.4% were active in any assay of this set; here they are far more common.

C[n+]1cccc2ccc3c(c21)OC(N)=C(C#N)C3c1ccccc1 (stereo unspecified)	CHT allo act 10 | CHT act confirm 72.2 | HEK293 MP dye -79.8
CC(C)C(C)NC(=O)COc1ncnc2sccc12 (stereo unspecified)	none
C=CC[C@@H](CC(=O)N[C@H](CO)Cc1ccccc1)C(=O)NC[C@@H](OC(=O)[C@@H](CC=C)Cc1ccc(F)cc1)c1ccccc1	none (no result: CHT allo act, ANO1 block, CHT block)
CCOc1ccc(NC(=O)CN(C)C(=O)Cc2c[nH]c3ccccc23)cc1OCC	none
CCOc1ccc(CCNC(=O)c2cccs2)cc1OCC	none
CCCN1CCN(CCCNC(=O)Cn2ncc3c4ccccc4n(C)c3c2=O)CC1	none
CC(C)C(=O)Nc1ccc(C(=O)NN2C(=O)c3ccccc3C2=O)cc1	none
CCCCNC(=O)c1cn(C)c2ccc(S(=O)(=O)N3CCCC3)cc2c1=O	none
Cc1cccn2c(=O)c(C=C(C#N)C#N)c(N3CCN(C)CC3)nc12	CHT allo act 8.46 | CHT act confirm 56.2 | HEK293 MP dye -65.3
O=C(CSc1ccc(-c2cccnc2)nn1)Nc1ccc(F)c(F)c1	none
CCCCCC[N+](C)(C)CC/C=C1/c2ccccc2Sc2ccc(Cl)cc21	none | CHT act confirm 44 | HEK293 MP dye -27
COCCn1nnnc1C(c1ccc(OC)cc1OC)N1CCN(c2ccccc2)CC1 (stereo unspecified)	none
Cc1ccc(N2C(=O)c3cccc([N+](=O)[O-])c3C2=O)cc1C	none
O=C(NC1CCCC1)C(c1ccncc1)N(Cc1ccccc1)C(=O)c1ccc(-c2ccccc2)[nH]1 (stereo unspecified)	none
Cc1cc(C)c2c(n1)nn1c(NCCN3CCOCC3)cc(C)nc21	CHT allo act 6.9 | CHT act confirm 50 | HEK293 MP dye -73
Cn1c(=O)c2c(nc(N3CCOCC3)n2CCCNC2=NCCC2)n(C)c1=O	CHT allo act 8.82 | CHT act confirm 54.4 | HEK293 MP dye -55.7
CC(=O)N(CCC(c1ccco1)C(C)C)Cc1ccc(Cl)cc1 (stereo unspecified)	CHT allo act 7.4 | CHT act confirm 26 | HEK293 MP dye inactive
COc1ccc(C(C)n2c(C)c3c(C)nnc(C)c3c2C)cc1 (stereo unspecified)	CHT allo act 6.61 | CHT act confirm 55.7 | HEK293 MP dye -44.9
CNc1nc(-c2ccc3c(c2)CCN3C(=O)c2ccc(F)cc2)cs1	none (no result: CHT allo act, ANO1 block, CHT block)
CCOCCCNC(=S)Nc1ccc2nc(N3CCCC3)cc(C)c2c1	none | CHT act confirm 32.2 | HEK293 MP dye -51.6
CN(C(=O)c1cccc(NC(=O)c2cccs2)c1)c1ccccc1	none
CC(C)(C)n1nnnc1C(c1ccc(C#N)cc1)N1CCCC2(CCCCC2)C1 (stereo unspecified)	none | CHT act confirm 51.5 | HEK293 MP dye inactive
CCOc1ccc(NC(=O)c2ccc(NC(=O)c3cn4c5c(c(N6CCN(C)CC6)c(F)cc5c3=O)OCC4C)cc2)cc1 (stereo unspecified)	none
N#Cc1cc([N+](=O)[O-])ccc1NCCCn1ccnc1	CHT allo act 7.3 | CHT act confirm 62 | HEK293 MP dye -59
Cc1nc(NC2=NCN(CCCN3CCOCC3)CN2)nc2c(C)cccc12	none | CHT act confirm 48 | HEK293 MP dye -56
COc1ccc(Nc2ccnc3ccccc23)cc1	CHT allo act 6.6 | CHT act confirm 28 | HEK293 MP dye -55
CN(CCNC(=O)c1cn(C)c2ccc(S(=O)(=O)N(C)C)cc2c1=O)CCc1ccccc1	none | CHT act confirm 23.3 | HEK293 MP dye -26.3
CC(C)CN(C(=O)COC(=O)/C=C/c1ccc(Cl)c(Cl)c1)c1c(N)n(Cc2ccccc2)c(=O)[nH]c1=O	none (no result: CHT allo act, ANO1 block, CHT block)
O=C(NCCc1c[nH]c2ccccc12)c1cnccn1	none

Bioassay records (PubChem BioAssay)
